BAZ2B inh: inhibitors of human BAZ2B bromodomain; AlphaScreen BAZ2B-H3K14Ac peptide displacement; actives 4.4% (n = 360,000); AID 504333; Potency, µM (series often up to 114 µM), inactives show at the top dose activity change, negative = inhibition, usual class: inhibitors; further: potency means the concentration at half of the fitted maximal effect; on the % scale 0 is the no-effect control and ±100 the full control effect; nearly all actives have a fitted effect of over 60% in size
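Compounds, titrated to a top concentration of 110 uM, were incubated 30 min at room temperature with preformed BAZ2B/acetyl-K14 H3 peptide complex (50 nM each). Proximity signal was measured by AlphaScreen after 20 min with beads.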
HP1b chromo inh: inhibitors of HP1-beta chromodomain binding to methylated histone tails | P83916 | AlphaScreen HP1-beta / biotin-H3K9me3 peptide binding | Potency, µM (highest dose often 114 µM), inactives show at the top dose activity change, negative = inhibition, usual class: inhibitors | actives 0.56% (n = 390,000) | AID 540317; further: potency means the concentration at half of the fitted maximal effect; nearly all actives have a fitted effect of over 70% in size
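Compound inhibition of the preformed complex between 50 nM HP1-beta and 50 nM biotinylated H3K9me3 peptide was read by AlphaScreen. Buffer was PBS pH 7.4 with 0.01% Tween-20. Incubations ran 30 min at room temperature, with 10 ug/mL donor/acceptor beads.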
G9a block: blocks human histone lysine methyltransferase G9a; G9a H3K9 monomethylation, AlphaScreen, 2 h; Potency, µM (series often up to 102 µM), for the others: at the top dose activity, negative = inhibition, hits mostly inhibitors; actives 8.8% (n = 350,000); AID 504332; further: potency means the concentration at half of the fitted maximal effect; on the % scale 0 is the no-effect control and ±100 the full control effect; nearly all actives have a fitted effect of over 75% in size
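Step 1: enzyme (final 20 nM) with compound, 15 min RT. Step 2: substrate peptide 500 nM and SAM 20 uM, 2 h RT. Step 3: anti-H3K9me1 antibody and AlphaScreen beads, 10 min, then plate read.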
JMJD2A Tudor: blocks the human JMJD2A Tudor domain | O75164 | AlphaScreen JMJD2A-Tudor / H3K4me3 peptide binding | Potency, µM (doses to about 114 µM), for inactives: top-dose activity change, negative = inhibition, hits mostly inhibitors | actives 4.4% (n = 390,000) | AID 504339; further: potency means the concentration at half of the fitted maximal effect; on the % scale 0 is the no-effect control and ±100 the full control effect; nearly all actives have a fitted effect of over 50% in size
CtBP-E1A inh: inhibitors of CtBP/E1A interaction; AlphaScreen GST-E1A/His-CtBP binding, 1536-well; hits give low values; activity change, % (no concentration beside the values); actives 0.49% (n = 340,000); in the data active means activity change below about -65%; inconclusive means mostly about -30% to -63%; further: on the % scale 0 is the no-effect control and ±100 the full control effect
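GST-E1A and His-tagged CtBP (125 nM each as 5X stock) were preincubated with pin-transferred compound for 2 h at 37 °C in the dark, then glutathione donor and nickel acceptor beads were added for 1 h before AlphaScreen reading.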
Six1-Eya2 inh: blocks human Six1 binding to Eya2; Q15475+O00167; AlphaScreen GST-Six1/His-Eya2 binding, biochemical; hits give low values; activity change, % (test concentration not listed); AID 651725; actives 0.56% (n = 360,000); in the data active means activity change below about -65%; inconclusive means mostly about -30% to -63%; further: on the % scale 0 is the no-effect control and ±100 the full control effect
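Six1/Eya2 binding was read as AlphaScreen signal after compounds were pinned into GST-Six1 plus His-tagged Eya2 (5X stock 250/500 nM) in pH 8.0 Tris/NaCl/TCEP buffer, beads added, then incubated 1 h, 37 C, dark.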
Numbers without * were called inactive; ? = inconclusive; · = not tested or not shown; [ ] = dose if it differs, or a comment. Sampled rows, rich in hits. Any-hit rate of the full collection: about 10%. Unless noted, the call rests on the fitted dose curve; in most records, active means well fitted inhibition curve with a large enough effect; inconclusive means small, poorly fitted or top-dose-only effect; inactive means no such curve, though single readings can be large or run the other way.

SMILES	BAZ2B inh	HP1b chromo inh	G9a block	JMJD2A Tudor	CtBP-E1A inh	Six1-Eya2 inh
O=C(CSc1nnc(SCc2ccccc2)s1)N/N=C/C=C/c1ccccc1[N+](=O)[O-]	-21.8%	1.2%	-6.3%[59 µM]	-16.0%	-8.9	-13.8
C#CCN(C[C@@H]1[C@@H](OC(=O)NCc2ccccc2)[C@@H](OC(=O)NCc2ccccc2)CN(C(=O)OC(C)C)N1C(=O)OC(C)C)S(=O)(=O)c1ccc(C)cc1	·	·	·	·	-4.8	-4.4
Cc1ccc(NC(=O)Cn2cc(S(=O)(=O)N3CCC(C)CC3)c3ccccc3c2=O)c(Br)c1	0.1%	18.2%	4.8%[59 µM]	-8.6%	·	·
CCOc1ccccc1NC(=O)c1nc[nH]c1C(=O)Nc1ccccc1OCC	56.2µM*	-2.2%	12.6µM*	-19.7%	7.7	-1.6
Cc1ccc(NC(=O)Cn2c(C)cc(C)c(C#N)c2=O)cc1F	2.6%	38.3%	18.1%[59 µM]	-0.7%	·	·
c1ccc2c(c1)CCN(c1nc3ccccc3n3cnnc13)C2	-1.5%	6.4%	50.1µM*	?	-2.5	-17.8
Cc1cc(C(=O)O)ccc1-c1ccc(/C=C2\NC(=O)N(Cc3ccccc3Cl)C2=O)o1	44.7µM*	?	25.1µM*	44.7µM*	0.0	-3.5
Cc1nn(Cc2n[nH]c(=S)n2Cc2ccccc2)c(C)c1Cl	-21.7%	15.7%	2.51µM*	?	-5.1	9.5
O=C(COC(=O)c1nc(Cl)ccc1Cl)Nc1ccc(Cl)cn1	2.7%	31.8%	16.3%[12.7 µM]	1.0%	10.6	2.3
CC1CC(OCC(O)CN2CCOCC2)CC(C)(C)C1 (stereo unspecified)	2.9%	36.2%	-10.9%[59 µM]	-15.2%	-3.7	11.0
COc1ccc(CNC(=O)C(=O)NCC2OCCN2S(=O)(=O)c2ccccc2)cc1 (stereo unspecified)	·	18.8%	·	-5.5%	23.2	3.6
CC(=O)Nc1ccc(NC(=O)C(C)OC(=O)C2(c3ccc(Cl)cc3)CCCC2)cc1 (stereo unspecified)	-24.0%	20.0%	50.1µM*	-28.7%	-2.0	1.6
C[N+]12CCCCC1[C@@H](CO)CCC2 (stereo partly specified)	-33.3%	13.5%	50.1µM*	-11.6%	4.4	0.2
O=C(COC(=O)c1cc([N+](=O)[O-])ccc1N1CCOCC1)Nc1c(Cl)cccc1C(F)(F)F	-7.9%	19.9%	71.2%	-5.9%	4.3	0.6
Nc1nn2cc(-c3ccc(Br)cc3)nc2c2ccccc12	-30.6%	15.6%	79.4µM*	-17.9%	2.6	-4.0
c1ccc(Nc2ccccc2Nc2ccccn2)nc1	-6.5%	12.2%	?	-20.5%	-2.2	-5.8
Cc1cccc(OCCCCn2nnc3sc4c(c3c2=O)CCC(C)C4)c1 (stereo unspecified)	?	60.7%	?	70.8µM*	·	·
CC1=NN(c2ccc(Br)cc2)C(=O)/C1=C/c1cccs1	4.47µM*	-52.9%	7.08µM*	?	4.2	10.2
Cc1c(CN2CCC(CO)(CCOc3ccccc3)CC2)[nH]c2c(Cl)cccc12	?	-4.6%	50.1µM*	-19.1%[11.4 µM]	-14.7	-14.5
CCOC1=C/C(=C/c2c(N)n3nc(CC(=O)N4CCCC4)sc3nc2=O)C=CC1=O	-21.3%[57.1 µM]	12.0%	79.4µM*	-24.8%	-20.2	-6.6
O=S(=O)(Nc1ccc(C(O)(C(F)(F)F)C(F)(F)F)cc1)c1cccc2ccccc12	·	·	·	·	0.8	1.0
CCC(C)N(C(=O)CSc1nnc(NC(C)C)s1)C1CCS(=O)(=O)C1 (stereo unspecified)	-1.0%	11.1%	-38.6%	-6.9%	-18.9	6.7
Cc1nn(C(C)C(=O)NCc2ccco2)c(=O)c2nn(-c3ccccc3)c(C)c12 (stereo unspecified)	-5.9%	35.8%	9.5%[59 µM]	7.4%	·	15.6
COc1ccc(N=N/C(=C\O)C(=O)c2cccs2)cc1	11.2µM*	?	20µM*	15.8µM*	-14.4	-26.7
CCOC(=O)c1c(C)nc2c(c1-c1cc(OC)c(OC)c(OC)c1)C(=O)c1ccccc1-2	-0.5%	19.6%	4.3%[12.7 µM]	-8.5%	-1.4	-1.3
SMILES	BAZ2B inh	HP1b chromo inh	G9a block	JMJD2A Tudor	CtBP-E1A inh	Six1-Eya2 inh
COc1ccc(CN(C)C(=O)Cn2cc(C)c(=O)[nH]c2=O)cc1OC	·	29.3%	·	79.4µM*	1.5	4.6
O=C1c2ccccc2/C(=C\c2ccc(Br)s2)N1c1ccccc1	·	17.5%	·	-31.5%	-2.8	-5.8
Cc1ccc(C)c(S(=O)(=O)N/N=C/c2ccc(C(=O)O)cc2)c1	-0.3%	26.3%	35.5µM*	-11.9%	2.3	6.6
Cn1c(=O)c2c(nc(CN3CCN(Cc4ccccc4)CC3)n2Cc2cccc(Cl)c2)n(C)c1=O	-38.8%	22.5%	39.8µM*	-29.2%	-12.6	1.0
COc1cc(N2Cc3ccccc3C2)ccc1C=O	-2.5%	9.8%	31.6µM*	-23.3%	-16.9	-3.4
COc1ccccc1CNC(=O)CSc1nnc2c(Cl)cc(C(F)(F)F)cn12	-2.7%	37.8%	44.3%[59 µM]	-4.5%	11.6	3.3
Cc1sc(NC(=O)COc2ccccc2)c(C#N)c1C	-21.2%	?	10µM*	-22.4%	3.6	5.0
O=C(Nc1ccc2nc(SCC(=O)N3CCOCC3)sc2c1)c1cccc(Br)c1	-3.9%	37.9%	-8.9%[59 µM]	-6.6%	·	·
CCc1cc2c(=O)n(Cc3ccco3)c(SCC(=O)N(C)C3CCS(=O)(=O)C3)nc2s1 (stereo unspecified)	-2.2%	14.8%	?	-23.0%	-2.9	-10.2
CC1CCCN(C(=O)COC(=O)C2CCN(S(=O)(=O)c3ccc4c(c3)OCCO4)CC2)C1 (stereo unspecified)	1.2%	12.6%	?	-12.3%	0.0	3.1
CCOC(=O)c1ccc(S(=O)(=O)NCCN(CC)CC)cc1	-18.0%	11.2%	?	-7.5%	0.0	3.4
COc1ccc(-c2nc3sc(CCNC(=O)c4ccc(C(C)(C)C)cc4)c(C)n3n2)cc1	2.5%	17.3%	6.5%[59 µM]	-10.7%	·	·
CN(C)CCN(C(=O)/C=C/c1cccs1)c1nc2c(F)cc(F)cc2s1	?	?	?	39.8µM*	0.3	-19.1
Cc1ccc(CSc2nnc(SCC(=O)N/N=C/c3c[nH]c4ccccc34)s2)cc1	20µM*	-1.7%	?	?	18.6	-5.3
Cc1cccc(NC(=O)c2nc[nH]c2C(=O)NC[C@H](C)O)c1	·	·	·	·	2.1	-10.4

Bioassay records from PubChem BioAssay.
